# FLuc inh – inhibitors of firefly luciferase. P08659. purified firefly luciferase, luminescence, 8 min. Potency, µM (titrated, usually from 57.1 µM), for inactives: at the top dose activity change, negative = inhibition, most hits filed as inhibitors. hit rate 2.2% among 72,000; further: nearly all actives have a fitted effect of over 40% in size
# Target sequence (P08659 whole entry, looked up): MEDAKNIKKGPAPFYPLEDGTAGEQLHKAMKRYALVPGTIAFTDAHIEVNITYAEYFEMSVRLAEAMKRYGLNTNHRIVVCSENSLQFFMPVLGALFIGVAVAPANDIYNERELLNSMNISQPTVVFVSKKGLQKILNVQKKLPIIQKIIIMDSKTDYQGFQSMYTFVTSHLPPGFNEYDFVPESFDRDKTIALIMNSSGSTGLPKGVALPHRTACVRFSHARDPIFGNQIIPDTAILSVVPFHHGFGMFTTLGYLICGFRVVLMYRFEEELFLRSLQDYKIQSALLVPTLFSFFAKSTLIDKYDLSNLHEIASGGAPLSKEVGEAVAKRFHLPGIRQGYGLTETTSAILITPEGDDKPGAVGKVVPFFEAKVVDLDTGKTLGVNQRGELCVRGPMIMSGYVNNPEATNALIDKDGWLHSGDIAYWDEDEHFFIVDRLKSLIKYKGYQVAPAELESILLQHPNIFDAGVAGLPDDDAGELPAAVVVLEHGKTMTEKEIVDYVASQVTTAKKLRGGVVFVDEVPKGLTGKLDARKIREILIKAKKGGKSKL
#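 Inhibition of light generation by firefly luciferase from ATP and luciferin was profiled with concentration-response curves per sample, ATP held at 10 uM within the enzyme's linear range. Plates were read by luminescence after an 8-minute ambient incubation.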
# p53ts 39C tox – kills p53ts cells at the nonpermissive temperature; H1299-p53A138V viability at 39C, ATP luminescence, 24 h; Potency, µM (doses to about 46.1 µM), without a hit: top-dose activity change, negative = cell killing, hits mostly cytotoxic; hit rate 1.5% among 130,000; AID 902; further: nearly all actives have a fitted effect of over 55% in size
# p53ts 32C tox – p53ts cell cytotoxicity, permissive temperature; H1299-p53A138V at 32C, ATP luminescence viability, 24 h; Potency, µM (doses to about 46.1 µM), inactives show at the top dose activity change, negative = cytotoxicity, hits mostly cytotoxic; hit rate 0.93% among 130,000; AID 924;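 further: 0% = DMSO and -100% = full killing by reference compound; nearly all actives have a fitted effect of over 55% in size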
#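 H1299-p53 A138V cells (temperature-sensitive p53) exposed 24 h to up to 46 uM compound at 32C, where p53 is wild-type in conformation. Viability read as ATP luminescence and normalised to DMSO and 100 uM tamoxifen. AC50 fitted with the Hill equation.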
# Numbers without * were called inactive; ? = inconclusive; · = no result shown; [ ] = remark or other dose. Rows were chosen to be rich in hits. Some 2.6% of all compounds tested hit in one or more screens of this group. The call rests on the fitted dose curve; in most records, active means well fitted curve in the direction sought with a large enough effect; inconclusive means small, poorly fitted or top-dose-only effect, or another doubt; inactive means no such curve, though single readings can be large; an effect the other way counts as inactive or inconclusive. Unless noted, on the % scale 0 is the no-effect control and ±100 the full control effect; potency means the concentration at half of the fitted maximal effect.
SMILES,FLuc inh,p53ts 39C tox,p53ts 32C tox
O=C(Nc1ccccc1)c1cc([N+](=O)[O-])ccc1Cl,?,-15%,?
CC(C)(C)N1C(=O)c2ccc(C(=O)Nc3nccs3)cc2C1=O,5µM*,-29%,?
Cc1cc(C)n2nc(CNC(=O)c3ccccc3Cl)nc2n1,·,4%,-7%
COc1cccc2sc(Nc3nnc(-c4ccccc4Cl)o3)nc12,16µM*,13µM*,?
CCCCCCCCCCCCCCC/C=C\[C@H](O)[C@@H](NC(=O)CCCCCCCCCCCCC)OC (tested in a mixture with another compound),-1%,?,5%
COc1ccc2c(c1)CCc1c(C(=O)Nc3c(C)nn(Cc4ccc(C)cc4)c3C)noc1-2,·,-4%,-24%
CC(C)C(NC(=O)C1CCCCC1)C(=O)Nc1ccc2c(c1)OCCO2 (centres undefined),13µM*,?,?
COc1ccccc1NC(=O)C1=C(C)Nc2nc(SCc3ccccc3F)nn2C1c1cccnc1 (centres undefined),·,7%,-2%
Cc1ccc(CCNC(=O)CCN2N=C(c3ccc(C)cc3)CCC2=O)cc1,·,-6%,16%
CCOc1ccc(CNC(=O)CSc2nnc(C)c3c(C)n(-c4ccccc4)nc23)cc1,·,25µM*,2%
CC(C)c1ccc(Nc2c(-c3ccccc3O)nc3cnccn23)cc1,·,5µM*,?
COc1cc(C(=O)Oc2c(Sc3ccc(C)cc3)c(C)nn2-c2ccccc2)cc(OC)c1OC,·,-6%,5%
CC(C)c1cnc2c(c1SCc1cccc(F)c1)c(=O)n(C)c(=O)n2C,·,-9%,4%
CCOC(=O)c1cc(-c2ccccc2)n(CCC(=O)NCCc2ccccc2)c1C,·,22%,36%
COc1ccc(OCCCSc2ncccn2)cc1,?,-15%,-18%
Cc1nc(-c2cccc(N)c2)cs1,-8%,1%,-6%
CCCCCCCCCCCCC/C=C\[C@H](O)[C@H](N)CO,-3%,·,·
c1ccc(Nc2nc(-c3cccs3)cs2)nc1,5µM*,?,13µM*
CCN(c1ccccc1)S(=O)(=O)c1nnc(NC(=O)COc2ccc(OC)cc2)s1,·,-2%,3%
O=C(NC1CC1)c1ccc(Cn2c(SCc3ccccc3F)nc3cccnc32)cc1,·,·,16µM*
Cc1cc(N)n2ncc(-c3cccc(Br)c3)c2n1,?,-4%,0%
O=C(c1cc(-c2cccc(O)c2)on1)N1CCCCC1,16µM*,?,?
N=C1Sc2ccccc2C2=NCCCN12,3.2µM*,?,-9%
CCN(CC)CCNC(=O)c1ccc(-n2c(-c3ccccc3)cc3c2CCCC3)cc1,·,-9%,10%
Cc1ccc(Nc2nc(C3CC3)cs2)cc1,7.9µM*,?,?
SMILES,FLuc inh,p53ts 39C tox,p53ts 32C tox
CC(C)c1cc(C(=O)NCc2ccccc2)no1,·,1%,1%
N#C/C(=C\c1ccc(-c2ccc(Cl)c(C(=O)O)c2)o1)c1nc2ccccc2[nH]1,·,-9%,?
COc1ccc(CCNC(=O)Cn2cc(S(=O)(=O)Cc3ccccc3Cl)c3ccccc32)cc1OC,·,·,-10%
CC(=O)c1ccc(-c2nc3ccccc3n2C)o1,1%,11%,-2%
O=C(COc1ccc([N+](=O)[O-])cc1)N1CCC(c2nc3ccccc3s2)CC1,·,-10%,-9%
Clc1ccccc1-c1nc(-c2ccncc2)no1,-24%[11.4 µM],-5%[9.22 µM],-6%[9.22 µM]
CN(C)c1cccc(-c2nnc(SCCCC#N)o2)c1,16µM*,?,?
Cc1ccc(NC(=O)c2c(O)c3ccccc3n(C)c2=O)nc1,-1%,-3%,-10%
CC1CCN(S(=O)(=O)c2ccc3c(c2)c(=O)c(C(=O)N2CCN(c4cccc(Cl)c4)CC2)cn3C)CC1,·,6%,-3%
Cc1ccc(-n2nc3c(N4CCC(C(=O)NCCc5ccccc5)CC4)nnc(C)c3c2C)cc1,·,-12%,-19%
CC1=C(c2ccc(C)c(C)c2)S(=O)(=O)N=C1N1CCC(C(=O)NCCc2ccc(Cl)cc2)CC1,·,13µM*,?
Cc1cc(C)cc(NC(=O)Nc2ccc3nc(N4CCN(C)CC4)cc(C)c3c2)c1,·,13µM*,3%
COC(=O)Cc1cc(=O)[nH]c(Nc2nc3ccccc3o2)n1,16µM*,4%,-21%
O=C(COC(=O)C1CC1)c1c[nH]c2ccccc12,-2%,-1%,1%
Cc1ccccc1NC(=O)c1ccccc1NC(=O)c1ccccc1F,·,-15%,8%
Cc1ccc(S(=O)(=O)N[C@H](CO)C(=O)O)cc1,2%[11.4 µM],7%[9.22 µM],18%[9.22 µM]
Cc1ccc(C2Nc3ccccc3-c3nc4ccccc4n32)o1 (centres undefined),13µM*,-6%,-13%
